# The panel holds about 79,000 compounds, 15% with a hit somewhere; the sample as a whole holds those more often. Unmarked numbers belong to inactive results. The source made the active and inactive calls. Rule as the data show it: active = growth inhibition above about 70%; inactive = the rest. Where a SMILES comes first, the peptide text is derived from it. The star is where a group is joined. Fmoc = O=C(OCC1c2ccccc2-c2ccccc21)*; OBn = c1ccc(CO*)cc1; tBu = CC(C)(C)*
# Assay: NCI Yeast Anticancer Drug Screen. Data for the sgs1 mgt1 strain (AID 161);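 also: 0% = growth of cultures given vehicle only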
# Conditions: S. cerevisiae sgs1 mgt1 strain, at 50.0 µM, stronger effect = higher value
# How it was run: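 Yeast cells carrying a defined DNA-repair defect were exposed to test compounds. Growth inhibition was measured relative to vehicle-treated controls.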
row,Structure (SMILES),growth inhibition
1,Nc1nc(Cl)c2nc(Cl)n(C3OC(CO)C(O)C3O)c2n1 (stereo not given),-8.7%
2,COc1ccc2nc3cc(Cl)ccc3c(NCCCNCCCNc3c4ccc(Cl)cc4nc4ccc(OC)cc34)c2c1,-9.1%
3,CCCCCCCCCCCCCCCc1cc(=O)n(-c2ccc(NC(C)=O)cc2)n1C,-12.6%
4,Cc1cccc([N+](=O)[O-])c1C,7.3%
5,CCOC(=O)c1c2ccc(/C=C/c3ccccc3)ccc-2c(C(=O)OCC)c1N,-23.9%
6,CN1CCC(CC(O)(c2ccccc2)C2CCCCC2)C1 (stereo not given),-2.3%
7,Nc1ncnc2c1ncn2C1OC(C(=O)OCCO)C(O)C1O (stereo not given),-12.6%
8,O=C1CCC(c2n[nH]c(=S)o2)N1 (stereo not given),9.05%
9,CN(C)c1nc(Cl)nc2nc(Cl)[nH]c12,13.2%
10,OCCN(CCO)c1ccc(-n2cnc3c(=S)nc[nH]c32)cc1,5.55%
11,Cc1cccc(C)c1NC(=O)C(=O)Cc1nc2ccccc2s1,-9.25%
12,CC(=O)c1ccc([C@H](O)[C@H](CO)NC(=O)C(Cl)Cl)cc1,6.95%
13,CCOC(OCC)/C(C)=N/N(C)C,-5.35%
14,CN(C)CCCCCCNCCC#N,-8.4%
15,CCOC(=O)c1[nH]n(-c2ccccc2)c(=O)c1/C=N/C(=S)Nc1c(CC)cccc1CC,-18.2%
16,COc1cc(C2c3cc4c(cc3OC(N3CCCCC3)C2C)OCO4)cc(OC)c1O (stereo not given),-14.3%
17,O=C(O)CNC(=O)NNc1ccccc1,-11%
18,CC(OC(C)(C)C)C(NC(=O)OCC1c2ccccc2-c2ccccc21)C(=O)NC(Cc1ccccc1)C(=O)OCc1ccccc1 (stereo not given) (Fmoc-Thr(tBu)-Phe-OBn; configuration not given here),-4.5%
19,CCCCC(=O)OC[n+]1ccc2c(C)c3[nH]c4ccc(OC)cc4c3c(C)c2c1,90.2% (active)
20,C=CCc1cccc(C)c1O,20.4%

row,Structure (SMILES),growth inhibition
1,CCOC(=O)CNC(=O)C(=[N+]=[N-])C(=O)COc1ccc(Cl)cc1Cl,18.1%
2,O=C(CNS(=O)(=O)c1ccccc1)c1ccc(Cl)cc1Cl,53%
3,COc1cc(-c2ccc(N=Nc3ccc(N)nc3N)c(OC)c2)ccc1N=Nc1ccc(N)nc1N,23.3%
4,OC1COc2c3ccccc3nn2C1 (stereo not given),21.7%
5,Cc1cc(CC(N)C(=O)O)ccc1O (stereo not given),-6%
6,CC1=CC[C@H]2C(C)=CC[C@@H](C(C)C)[C@@H]2C1,24.2%
7,CCCCCCCCCCCCCCCCCC[N+]1(C)CCOCC1,99.1% (active)
8,NC1C(O)C(N)C(O)C(O)C1O (stereo not given),5.6%
9,O=C1CC(c2ccccc2)Oc2ccccc21 (stereo not given),-16.8%
10,CC1CSC(C)(C)C(=O)N1 (stereo not given),2.35%
11,Nc1cccc(S(N)(=O)=O)c1,-0.85%
12,Cc1nc2ccccc2c(=O)n1NC(=S)Nc1cccc(Cl)c1,28.1%
13,CCOC(=O)c1ccc(NC=O)cc1,-8.75%
14,C/C(=N\O)c1sc(-n2nc(-c3ccccc3)cc2-c2ccccc2)nc1C,37.6%
15,O=C(O)CCN1C(=S)CSC1=S,-38.5%
16,COc1cc(-c2[nH]ncc2CCCC(=O)Nc2ccccc2[N+](=O)[O-])ccc1O,-14.5%
17,CN(C)CC1CCC/C(=C\c2ccc(N(C)C)cc2)C1=O (stereo not given),-9.85%
18,COc1ccc(C2NCCCC2c2ccccc2)cc1 (stereo not given),-2.65%
19,CCOc1c(Cl)c(Cl)c(Cl)c(Cl)c1Cl,-6.7%
20,CCOC(=O)C(Cc1cc(C)c(O)c(I)c1)NC(C)=O (stereo not given),-11.2%

# Assay: NCI Yeast Anticancer Drug Screen. Data for the cln2 rad14 strain (AID 165);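 also: 0% = growth equal to vehicle treated cultures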
# Conditions: S. cerevisiae cln2 rad14 strain, at 50.0 µM, stronger effect = higher value
# How it was run: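 Readout is yeast growth inhibition versus vehicle-treated controls, using a strain with cln2 and rad14 alterations exposed to compound.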
row,Structure (SMILES),growth inhibition
1,Nc1nc(Cl)c2nc(Cl)n(C3OC(CO)C(O)C3O)c2n1 (stereo not given),-16%
2,COc1ccc2nc3cc(Cl)ccc3c(NCCCNCCCNc3c4ccc(Cl)cc4nc4ccc(OC)cc34)c2c1,3.5%
3,CCCCCCCCCCCCCCCc1cc(=O)n(-c2ccc(NC(C)=O)cc2)n1C,3.1%
4,Cc1cccc([N+](=O)[O-])c1C,23.4%
5,CCOC(=O)c1c2ccc(/C=C/c3ccccc3)ccc-2c(C(=O)OCC)c1N,10.6%
6,CN1CCC(CC(O)(c2ccccc2)C2CCCCC2)C1 (stereo not given),-24.4%
7,Nc1ncnc2c1ncn2C1OC(C(=O)OCCO)C(O)C1O (stereo not given),-12.2%
8,O=C1CCC(c2n[nH]c(=S)o2)N1 (stereo not given),-6.65%
9,CN(C)c1nc(Cl)nc2nc(Cl)[nH]c12,0.8%
10,OCCN(CCO)c1ccc(-n2cnc3c(=S)nc[nH]c32)cc1,-43.8%
11,Cc1cccc(C)c1NC(=O)C(=O)Cc1nc2ccccc2s1,-4.45%
12,CC(=O)c1ccc([C@H](O)[C@H](CO)NC(=O)C(Cl)Cl)cc1,-57.4%
13,CCOC(OCC)/C(C)=N/N(C)C,7.3%
14,CN(C)CCCCCCNCCC#N,-8.85%
15,CCOC(=O)c1[nH]n(-c2ccccc2)c(=O)c1/C=N/C(=S)Nc1c(CC)cccc1CC,-13.2%
16,COc1cc(C2c3cc4c(cc3OC(N3CCCCC3)C2C)OCO4)cc(OC)c1O (stereo not given),6.95%
17,O=C(O)CNC(=O)NNc1ccccc1,28.3%
18,CC(OC(C)(C)C)C(NC(=O)OCC1c2ccccc2-c2ccccc21)C(=O)NC(Cc1ccccc1)C(=O)OCc1ccccc1 (stereo not given) (Fmoc-Thr(tBu)-Phe-OBn; configuration not given here),-15.7%
19,CCCCC(=O)OC[n+]1ccc2c(C)c3[nH]c4ccc(OC)cc4c3c(C)c2c1,89.1% (active)
20,C=CCc1cccc(C)c1O,13.6%

row,Structure (SMILES),growth inhibition
1,CCOC(=O)CNC(=O)C(=[N+]=[N-])C(=O)COc1ccc(Cl)cc1Cl,-18.3%
2,O=C(CNS(=O)(=O)c1ccccc1)c1ccc(Cl)cc1Cl,22.3%
3,COc1cc(-c2ccc(N=Nc3ccc(N)nc3N)c(OC)c2)ccc1N=Nc1ccc(N)nc1N,12.4%
4,OC1COc2c3ccccc3nn2C1 (stereo not given),14.5%
5,Cc1cc(CC(N)C(=O)O)ccc1O (stereo not given),-6.85%
6,CC1=CC[C@H]2C(C)=CC[C@@H](C(C)C)[C@@H]2C1,21.6%
7,CCCCCCCCCCCCCCCCCC[N+]1(C)CCOCC1,98.7% (active)
8,NC1C(O)C(N)C(O)C(O)C1O (stereo not given),1.6%
9,O=C1CC(c2ccccc2)Oc2ccccc21 (stereo not given),8.2%
10,CC1CSC(C)(C)C(=O)N1 (stereo not given),-26.8%
11,Nc1cccc(S(N)(=O)=O)c1,-40%
12,Cc1nc2ccccc2c(=O)n1NC(=S)Nc1cccc(Cl)c1,-12.8%
13,CCOC(=O)c1ccc(NC=O)cc1,-12.5%
14,C/C(=N\O)c1sc(-n2nc(-c3ccccc3)cc2-c2ccccc2)nc1C,25.4%
15,O=C(O)CCN1C(=S)CSC1=S,8.9%
16,COc1cc(-c2[nH]ncc2CCCC(=O)Nc2ccccc2[N+](=O)[O-])ccc1O,7.8%
17,CN(C)CC1CCC/C(=C\c2ccc(N(C)C)cc2)C1=O (stereo not given),12.2%
18,COc1ccc(C2NCCCC2c2ccccc2)cc1 (stereo not given),14.8%
19,CCOc1c(Cl)c(Cl)c(Cl)c(Cl)c1Cl,9.3%
20,CCOC(=O)C(Cc1cc(C)c(O)c(I)c1)NC(C)=O (stereo not given),4.2%

# — PubChem BioAssay (NCI)
